Measured values reported in PubChem BioAssay AID1469 (National Center for Advancing Translational Sciences (NCATS), 2008).
In all, about 280,000 compounds went through this assay and about 180 (0.064%) were called active. The call rests on the fitted dose curve; in most records, active means well fitted inhibition curve with a large enough effect; inconclusive means small, poorly fitted or top-dose-only effect, or effect the other way; inactive means flat fitted curve, though single readings scatter. The sample as a whole holds a higher share of actives than the screen did.

biological target: Thyroid hormone receptor beta (Homo sapiens) (UniProt P10828); assay: qHTS for Inhibitors of the Interaction of Thyroid Hormone Receptor and Steroid Receptor Coregulator 2; conditions: TRbeta-SRC2 peptide binding, fluorescence polarization, receptor liganded with 1 µM T3; series mostly up to 106 µM; activity change, negative = inhibition: at the top concentration; further: nearly all actives have a fitted effect of over 50% in size;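 on activity change, negative = inhibition: plate controls were bound peptide for no effect and peptide without receptor for full effect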
Text: NIH Molecular Libraries Probe Production Network [MLPCN]
NIH Chemical Genomics Center [NCGC]
Assay Provider: R. Kip Guy, St. Jude Children's Research Hospital
Thyroid receptor (TR) regulates many homeostatic processes including basal metabolism, cardiovascular function, body weight, and lipid trafficking. TR modulators are potential therapeutics for obesity and hyperlipidemias but current thyroid analogs have undesirable side effects, particularly cardiac stimulation. To identify inhibitors that specifically prevent the interaction of TR with the steroid receptor coregulator 2 (SRC2), a fluorescence polarization assay was screened. This assay detects interaction of the ligand-binding domain of human TRb with a Texas Red labeled SRC2 peptide, corresponding to a 20 amino acid region of the nuclear receptor interaction domain (Arnold et al., 2006). Small molecule inhibitors that block the interaction of TR and SRC2 are detected by a decrease in fluorescence polarization.
Arnold, L. A.; Estebanez-Perpina, E.; Togashi, M.; Shelat, A.; Ocasio, C. A.; McReynolds, A. C.; Nguyen, P.; Baxter, J. D.; Fletterick, R. J.; Webb, P.; Guy, R. K. A high-throughput screening method to identify small molecule inhibitors of thyroid hormone receptor coactivator binding. Sci STKE 2006, p 13.
NCGC Assay Protocol Summary:
For screening, 5 uL/well 0.6 uM TRb and 20 nM SRC2 Texas Red in protein buffer (20mM Tris hydrochloride, 100mM NaCl, 10% glycerol, 1mM EDTA, 0.01% NP-40, 1mM DTT, 1uM T3 and 5% DMSO) was dispensed into black solid 1536-well plates (Grenier) using a solenoid-based dispenser. Following transfer of 23 nL compound or DMSO vehicle by a pin tool, the plates were centrifuged 15 s at 1000 RPM and incubated 5 hr at ambient temperature. The plates were read by an Envision (Perkin Elmer) to detect fluorescence polarization of SRC2 Texas Red (555 nm excitation and 632 nm emission). Data were normalized to unbound (all components except TRb) and bound SRC2 Texas Red controls. In this assay, we provide % activity data for each concentration as well as potencies for the active compounds.
Keywords: NIH Roadmap, MLPCN, MLI, MLSMR, qHTS, NCGC, qHTS, thyroid hormone receptor, steroid receptor coactivator, fluorescence polarization
Potency means the concentration at half of the fitted maximal effect.

Thyroid hormone receptor beta (Homo sapiens), sequence (P10828 whole entry, looked up): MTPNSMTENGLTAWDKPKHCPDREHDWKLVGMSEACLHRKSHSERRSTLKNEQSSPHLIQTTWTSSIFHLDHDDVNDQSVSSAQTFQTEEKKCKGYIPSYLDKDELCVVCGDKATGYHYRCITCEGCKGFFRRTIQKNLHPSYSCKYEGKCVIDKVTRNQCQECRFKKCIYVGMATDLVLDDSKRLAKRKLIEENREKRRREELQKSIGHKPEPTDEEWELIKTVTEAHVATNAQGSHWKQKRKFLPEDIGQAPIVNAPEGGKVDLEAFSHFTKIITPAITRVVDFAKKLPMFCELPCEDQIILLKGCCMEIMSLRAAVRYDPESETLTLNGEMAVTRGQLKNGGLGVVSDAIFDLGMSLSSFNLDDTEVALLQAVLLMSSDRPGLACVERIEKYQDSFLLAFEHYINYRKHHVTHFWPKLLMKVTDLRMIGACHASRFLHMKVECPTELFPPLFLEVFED

Activity change, negative = inhibition, inactive:
COc1ccc(-c2onc(C)c2C)cc1S(=O)(=O)NCC1CCN(Cc2cccc(F)c2)CC1 2.95%, COc1ccc(CNC(=O)c2ccc(NC(=O)N3CC4CCCN4c4ccccc43)cc2)cc1 (stereo not given) -4.18%, Cc1ccccc1OCc1ccc(-c2nc(C#N)c(N3CCCCC3)o2)o1 0.495%, CC1(C)C(=O)N(Br)C(=O)N1Br -5.8% [at 201 µM], COc1ccc(N=C(C)c2sc3ccccc3c2O)cc1 1.68%, O=C(c1ccc2c(c1)N(Cc1ccccc1)C(=O)c1ccccc1S2(=O)=O)N1CCC(Cc2ccccc2)CC1 -1.29%, CCOc1cccc(NC(=O)CSc2ncc(-c3ccc(Cl)cc3)[nH]2)c1 8.96%, Cc1nc2nc(SCC(=O)N(Cc3ccccc3)C(C)C)nn2c(C)c1Cc1ccccc1Cl 6.02%, COc1ccc(CC(=O)Nc2nnc3n2CCS3)cc1OC 5.54%, CCOCCCNC(=O)c1ccc2nc(CCc3ccccc3)oc2c1 4.71%, CCOC(=O)c1ccc(N2C(=O)c3n[nH]c(-c4ccco4)c3C2c2ccc(O)cc2)cc1 (stereo not given) -1.97%, COc1ccc(C2=NC(c3ccncc3)=Nc3ccc(Br)cc3N2)cc1 -4.88%, O=C(NCCCN1CCN(c2cccc(Cl)c2)CC1)c1nnc(Cc2ccc(F)cc2Cl)o1 5.2%, O=C(Nc1c(C(=O)N2CCN(c3ccc(F)cc3)CC2)oc2ccccc12)c1ccco1 5.17%, O=C(C1CCC(Cn2c(=O)c3sccc3n(Cc3ccccc3F)c2=O)CC1)N1CCCCC1 (stereo not given) 4.55%, Cc1cccc(N2CCN(C3=C(c4ccccc4)C(=O)c4ccccc43)CC2)c1C -3.14%, COc1cccc(-c2cc(C(=O)Nc3ccc(C)cc3)[nH]n2)c1 -2.44%, COc1ccc2cc(CNc3ccc(OC)c(OC)c3)c(=O)n(CC(=O)Nc3ccccc3F)c2c1 -2.35%, CCN1CCN(c2ncc3c(n2)CC(c2ccccc2O)CC3=O)CC1 (stereo not given) 4.08%, Cc1ccc(S(=O)(=O)c2nc(-c3cccs3)oc2N2CCCCC2)cc1 -2.62%, CCN(Cc1ccccc1)C(=O)c1cn(-c2cccc(OC)c2)c(=O)c2ccccc12 0.692%, Cc1cc(=O)n(CC(=O)Nc2cccc([N+](=O)[O-])c2)c(-n2nc(C)cc2C)n1 3.16%, Cc1cccc(N2CCN(C(=O)CCn3c(=O)c4cccn4c4cccnc43)CC2C)c1 (stereo not given) 4.81%, Cc1ccc(N)c(S(=O)(=O)O)c1 2.84% [at 201 µM], Cc1ccc(CCNC(=O)c2ccc3c(c2)N(Cc2cc(C)ccc2C)C(=O)c2ccccc2S3=O)cc1 (stereo not given) 0.82%, Cc1cccc(NC(=O)CN(c2ccc(C(C)C)cc2)S(=O)(=O)c2c(C)nn(C)c2C)c1C 1.49%, O=C1CSC2(C(=O)N(Cc3ccccc3)c3ccccc32)N1c1cccc(F)c1 (stereo not given) 3.71%, COc1ccc2c(c1)c(N1CCCC1=O)c(C(=O)Nc1ccc(OC)c(Cl)c1)n2C 3.35%, CCOc1ccc(C(=O)/C=C/c2cn(CC(O)CN3CCCCCC3)c3ccccc23)cc1 (stereo not given) -2.38%, COc1ccccc1N1CCN(C(CNC(=O)C(=O)NCc2ccc(C)cc2)c2cccnc2)CC1 (stereo not given) -1.91%, Cc1cccc(N2CCN(C(=O)c3cc4c(=O)oc5ccccc5c4s3)CC2C)c1 (stereo not given) -3.7%, CCOC(=O)c1oc2ccc(S(=O)(=O)n3nc(-c4ccccc4OC)cc3N)cc2c1C -12.1%, COc1ccc(C(F)(F)F)cc1NC(=O)c1sc2nc(-c3cccs3)ccc2c1N -2.16%, CCc1cccc(C)c1Nc1c(-c2ccc(N(C)C)cc2)nc2ncccn12 7.62%, CCOc1cc(-c2nnc(SCC(=O)NC3CCCCC3)nc2-c2ccc(OC)c(OCC)c2)ccc1OC 1.75%, CC1(C)C(=O)N(Cl)C(=O)N1Cl 4.76% [at 201 µM], CCCCCCCCCCCCCCCC 3.03% [at 201 µM], O=C(N/N=C/c1c(Cl)[nH]c2ccccc12)c1sc2ccccc2c1Cl 0.527%, CCOc1ccc2oc(=O)cc(CN3CCN(C(=O)c4ccc(F)cc4)CC3)c2c1 -8.37%, CCC(C(=O)Nc1cc(OC)ccc1OC)n1c(=O)c(C(F)(F)F)nc2ccccc21 (stereo not given) -2.12%, CCOCCCNC(=O)c1c(NC(=O)Cc2coc3ccc(C)cc23)sc2c1CCC2 -6.01% [at 53 µM], CC(C)Cn1c(-c2ccc(S(=O)(=O)N3CCOCC3)cc2)csc1=Nc1cc(Cl)ccc1Cl 7.76%, Cc1ccc(NC(=O)CN2C(=O)C(c3ccc(F)cc3)=NC23CCCCCC3)c(C)c1 -0.31%, C[Si](C)(C)N[Si](C)(C)C 2.92% [at 201 µM], Cc1cc(C)c(N)c(Cl)c1 2.23% [at 201 µM], CCOc1cccc2sc(N3CCN(C(=O)C4CC4)CC3)nc12 -14.1%, O=C(NC1CC(=O)N(c2ccc(F)cc2)C1)c1ccc(S(=O)(=O)N2CCCC2)cc1 (stereo not given) -0.489%, CC(=O)Nc1ccc(NC(=O)c2cc3sccc3n2Cc2ccc(F)cc2)cc1 -11.5% [at 53 µM], Cc1nnc(NC(=O)CSc2nc3c([nH]c4ccccc43)c(=O)n2-c2cccc(Cl)c2)s1 6.72%, COc1ccc(OCCCn2c(C)nc3cc(C)c(C)cc32)cc1 -2.57%, Cc1ccccc1CS(=O)(=O)CC1Nc2ccc(C(=O)NCc3ccc(Cl)cc3)cc2NC1=O (stereo not given) -3.54%, O=C(CCOc1ccccc1)N(Cc1cccnc1)c1nc2ccc(Cl)cc2s1 -8.93%, Cc1cccc(N2CCN(c3ccc(C(=O)O)cc3NC(=O)c3ccccc3F)CC2C)c1 (stereo not given) -2.14%, O=C(/C=C/c1ccccc1[N+](=O)[O-])NCC1CCCO1 (stereo not given) 1.44%, COc1ccc(-c2nc(C)c(CCNC(=O)c3ccc(C(F)(F)F)cc3)s2)cc1OC 0.0329%, CCCS(=O)(=O)c1c(Nc2ccccc2C)sc(C(=O)c2ccccc2)c1N -0.894%, COC(=O)c1ccc(NC(=O)CSc2n[nH]c(-c3ccccc3)n2)cc1 1.11%, COc1ccc(-c2cc(C(=O)NCc3cc(OC)c(OC)c(OC)c3)[nH]n2)cc1 1.65%, COc1ccc(Nc2ncc(C(=O)Nc3cc(C)ccc3OC)c3ccccc23)cc1 3.62%, COc1ccc(-c2cc(NCc3ccc(F)cc3)n3cnnc3n2)cc1 2.27%, CCOc1ccccc1N(CC)C(=O)c1cc2ccc3cccnc3c2[nH]1 -10.7%, CCOC(=O)N1CCc2c(sc(NCc3cccc(F)c3)c2C(=O)Nc2ccccc2OCC)C1 -2.15%, CC(=O)OC1=C(C(C)=O)N(Cc2ccccc2)S(=O)(=O)c2ccccc21 -0.701%, COC(=O)CC1Oc2ccccc2-n2cc(-c3ccccc3)nc21 (stereo not given) 2.42%, COc1ccc(C2Sc3ccccc3NC3=C2C(=O)c2ccccc23)c(OC)c1OC (stereo not given) 0.429%, CCOC(=O)c1c(N)sc(C(C)=O)c1C 0.0277%, Cn1nc(-c2ccccc2)c(-c2ccccc2)c(C(=O)Nc2ccc(S(N)(=O)=O)cc2)c1=O -7.69%, CCn1cc(C(=O)N2CCN(c3cc(C)ccc3C)CC2)c(=O)c2cc(S(=O)(=O)N(C)C3CCCCC3)ccc21 1.74%, CC(C)c1ccc(C2CC(=O)N3CN(C4CCCCC4)CSC3=C2C#N)cc1 (stereo not given) -3.24%, CC(=O)Nc1ccc2nc(SCCOc3cc(C)cc(C)c3)sc2c1 -2.28%, O=C(Nc1cccc(-c2nc3ccccc3o2)c1)c1cccc(Br)c1 5.75%, O=C(c1cnn(-c2ccc(F)cc2)c1-n1cccc1)N1CCN(c2ccc(F)cc2)CC1 -0.53%, Clc1nc(Cl)c(Cl)c(Cl)c1Cl 2.91% [at 201 µM], Cc1ccc(C2C=C(c3ccc(Cl)cc3)Nc3nc(NC(=O)CCC(=O)O)nn32)cc1 (stereo not given) 7.02%, COc1ccc2c(c1)Cc1sc(NC(=O)c3ccccc3Br)nc1-2 1.79%, CCOc1ccc(CNC(=O)c2ccc(CS(=O)c3ccccc3)o2)cc1 (stereo not given) 2.05%, COc1ccc(CCNC(=O)CCCCn2c(=O)c3ccccc3n(Cc3ccccc3)c2=O)cc1OC 3.43%, O=C(CSc1nc2nccnc2c(=O)n1CCc1c[nH]c2ccccc12)Nc1ccccc1F -1.34%, Cc1ccc(Nc2nnc(-c3ccc(C)c(S(=O)(=O)N4CCCCC4)c3)c3ccccc23)cc1 -3.05%, CCc1ccc(NC(=O)c2sc3nc4c(cc3c2N)CN(CC)CC4)cc1 4.82%, Cc1ccc(NC(=O)c2nc(S(=O)(=O)Cc3cccc(C)c3)ncc2Cl)cc1 -0.903%, CCOc1ccc(N(Cc2ccccc2)C(=O)c2nc(S(C)(=O)=O)ncc2Cl)cc1 -7.22%, Cc1ccc(NC(=O)c2oc3ccc(S(=O)(=O)N4CCCCC4)cc3c2C)cc1Cl -6.34%, COc1cccc(Cn2c(SCc3ccc(C(=O)N4CCC(C)CC4)cc3)nc3ccncc32)c1 3.21%, COc1ccc(NS(=O)(=O)c2cc3c4c(c2)CC(=O)N4CCC3)cc1Cl 5.52%, CC(=O)c1ccc(NC(=O)CSc2c(C(C)C)cnc3c2c(=O)n(C)c(=O)n3C)cc1 4.88%, CC(=O)N(CCN(C(C)=O)C(C)=O)C(C)=O 3.99% [at 201 µM], CCNS(=O)(=O)c1cc(-c2nnc(Nc3cccc(C(F)(F)F)c3)c3ccccc23)ccc1C 8.87%, Cc1ccccc1CNC(=O)CCCn1nc(C)c2sc3ccccc3c2c1=O -0.387%, Cc1cccc(NC(c2cccc(F)c2)c2ccc3ccc(C)nc3c2O)n1 (stereo not given) 0.0507%, CCc1ccccc1NC(=O)Cc1ccc(NC(=O)N2CCCCc3ccccc32)cc1 -8.69%, O=C(Nc1cc(Cl)cc(Cl)c1)c1ccc2c(c1)N(Cc1cccc(Cl)c1)C(=O)c1ccccc1S2=O (stereo not given) -0.837%, Cc1ccc(O)c(NC(=O)CCS(=O)(=O)c2nc(-c3ccc4c(c3)OCO4)cc(C(F)(F)F)n2)c1 0.6%, Cc1ccc2nc(-c3ccc(O)cc3)c(Nc3ccc4c(c3)OCO4)n2c1 -5.88%, Cc1cccc(OCCSc2nc3ccccc3n2CC(=O)N2CCCCC2)c1C -1.35%, CC1CCN(S(=O)(=O)c2ccc3c(ccn3CCC(=O)NCc3ccc(N(C)C)cc3)c2)CC1 5.16%, COc1ccc(-c2noc(CSc3nc(C)cc(=O)[nH]3)n2)cc1OC -6.31%

Potency, active:
Oc1ccc(N=Cc2sc3ccccc3c2Cl)cc1 14.1 µM, CC1CCCCC1NC(=O)/C(C#N)=C/C=C/c1ccccc1[N+](=O)[O-] (stereo not given) 39.8 µM, COCCOC(=O)c1sc(=S)n(CCOC)c1N 39.8 µM
